Columns and labels:
Test in all cases: PBM binding z-score (relative to random genomic background probes); higher = stronger binding; sequences stand for … in GC…GCGATTGACAGCGTAGAATGAAGG
[1] = system: FXR:RXRa (NR concentration 270 nM, RXRa partner concentration 90 nM)
Summary of the method: (§1)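 Scanned fluorescence from custom Agilent 4×180K protein-binding microarrays was regression-normalized. Binding z-scores use random background probes as reference. Ligand-free nuclear receptor dimers were incubated on the arrays for 1 h and detected with antibodies against each partner (one per run).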

[2] = system: LXRa:RXRa (NR concentration 270 nM, RXRa partner concentration 90 nM)
Summary of the method: as §1

[3] = system: LXRa homodimer (NR concentration 270 nM)
Summary of the method: as §1

[4] = system: LXRb:RXRa (NR concentration 270 nM, RXRa partner concentration 90 nM)
Summary of the method: as §1

[5] = system: LXRb homodimer (NR concentration 270 nM)
Summary of the method: as §1

[6] = system: PPARa:RXRa (NR concentration 270 nM, RXRa partner concentration 90 nM)
Summary of the method: as §1

[7] = system: PPARg:RXRa (NR concentration 180 nM, RXRa partner concentration 90 nM)
Summary of the method: as §1

[8] = system: PPARg:RXRa 270nM:90nM, anti-RXR (NR concentration 270 nM, RXRa partner concentration 90 nM)
Summary of the method: as §1

[9] = system: PPARg:RXRa 30nM:10nM, anti-RXR (NR concentration 30 nM, RXRa partner concentration 10 nM)
Summary of the method: as §1

[10] = system: PPARg:RXRa 90nM:30nM, anti-RXR (NR concentration 90 nM, RXRa partner concentration 30 nM)
Summary of the method: as §1

[11] = system: PPARg:RXRa DBDmut IVT, anti-RXR (DBD mutation: RXRa K156A/R161A, NR concentration 270 nM, RXRa partner concentration 90 nM)
Summary of the method: as §1

[12] = system: PPARg:RXRa IVT, anti-PPARg (NR concentration 270 nM, RXRa partner concentration 90 nM)
Summary of the method: as §1

[13] = system: PPARg DBDmut:RXRa IVT, anti-PPARg (DBD mutation: PPARg1 K132A/R137A, NR concentration 270 nM, RXRa partner concentration 90 nM)
Summary of the method: as §1

[14] = system: PPARg DBDmut IVT, anti-PPARg (DBD mutation: PPARg1 K132A/R137A, NR concentration 270 nM)
Summary of the method: as §1

[15] = system: PPARg homodimer (NR concentration 180 nM)
Summary of the method: as §1

[16] = system: PXR:RXRa (NR concentration 270 nM, RXRa partner concentration 90 nM)
Summary of the method: as §1

[17] = system: PXR homodimer (NR concentration 270 nM)
Summary of the method: as §1

[18] = system: RARa:RXR (NR concentration 270 nM, RXRa partner concentration 90 nM)
Summary of the method: as §1

[19] = system: RARa homodimer (NR concentration 270 nM)
Summary of the method: as §1

[20] = system: RARb:RXRa (NR concentration 270 nM, RXRa partner concentration 90 nM)
Summary of the method: as §1

| Sequence | PBM binding z-score [1] | PBM binding z-score [2] | PBM binding z-score [3] | PBM binding z-score [4] | PBM binding z-score [5] | PBM binding z-score [6] | PBM binding z-score [7] | PBM binding z-score [8] | PBM binding z-score [9] | PBM binding z-score [10] | PBM binding z-score [11] | PBM binding z-score [12] | PBM binding z-score [13] | PBM binding z-score [14] | PBM binding z-score [15] | PBM binding z-score [16] | PBM binding z-score [17] | PBM binding z-score [18] | PBM binding z-score [19] | PBM binding z-score [20] |
| --- | --- | --- | --- | --- | --- | --- | --- | --- | --- | --- | --- | --- | --- | --- | --- | --- | --- | --- | --- | --- |
| CCGACTGAGGCAAAGGTTACCATACTCAGTACGA | 0.7 | 1.19 | -0.159 | 1.48 | -0.611 | 3.69 | 6.77 | 6.76 | 4.81 | 6.88 | 0.849 | 2.47 | -0.356 | -0.203 | 1.16 | 1.56 | 0.0581 | 2.31 | 0.408 | 1.78 |
| ACAGACAGGTCAGTGAAGGTAACTCAGCTGGACG | 2.55 | 1.83 | -0.374 | 1.07 | -0.266 | 2.47 | 1.18 | 1.05 | -0.166 | 0.444 | 0.901 | 1.22 | -0.0695 | -0.218 | 0.397 | 1.57 | -0.149 | 1.78 | 0.123 | 3.51 |
| CCGACTGGGGCAGAACGGTTACCATACCATCCGG | -0.431 | -0.676 | -0.691 | -0.711 | -1.24 | -0.574 | 0.748 | -0.447 | -0.36 | -1.03 | 1.2 | 0.551 | -1.28 | -1.18 | -0.513 | -0.96 | -0.492 | -0.872 | -0.367 | 0.227 |
| GCGACTGGGGCATCAGCAGTTTACCATAACTTAA | -0.0811 | -0.328 | -0.256 | 0.505 | -0.674 | 0.605 | 0.756 | 1.18 | -0.193 | 0.414 | 3.71 | 2.93 | -0.206 | 0.0271 | 0.458 | 0.227 | 0.14 | 0.0655 | 0.0729 | 0.388 |
| CGTCCAAGGTCAATGCTGGGTCAGTGAAAGCATT | 6.49 | 4.95 | 0.942 | 3.75 | 0.628 | 5.14 | 3.82 | 4.53 | 1.09 | 3.07 | 3.06 | 3.71 | -0.934 | -0.907 | 4.17 | 4.66 | 1.2 | 5.52 | 0.99 | 5.31 |
| ACTATTAGTTGAGAAGAGGGCAACCGATAGGTTG | 0.199 | 0.323 | 0.0723 | -0.0222 | 0.248 | 0.44 | 0.56 | 0.246 | 0.12 | 0.365 | 0.072 | 0.463 | 1.02 | 0.853 | 0.882 | 0.779 | 0.445 | 0.623 | 1.19 | 1.32 |
| TTACCAAGGTGAAGGTCGTTGATCCCTCTGTAGA | 2.37 | 2.03 | -0.222 | 1.45 | -0.739 | 2.55 | 3.15 | 3.94 | 2.09 | 3.67 | 1.59 | 3.45 | 1.02 | -0.236 | 0.792 | 1.48 | 0.114 | 1.76 | -0.599 | 2.28 |

Reference: the supplement of paper PMC6555819
